For 15 compounds, growth results are on record in PubChem BioAssay (NCI).

This is part of a sample that, as a whole, favours compounds with a hit. Of some 83,000 tested, about 20% had one in any assay.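 Interpretation: 100, growth as untreated; towards 0, rising growth inhibition; 0, no net growth; 0 to -100, cell death. Compounds scoring below 10 were considered active.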 Activity calls are given as the source filed them.

The test system of the experiment is MDA-MB-468 breast. Kind of experiment: NCI-60 one-dose screen, 48 h (100 = growth as untreated, 0 = no growth, -100 = all killed). The following applies: 10 µM unless noted.
With `COc1ccc(CNCCCN2C(=O)c3ccc4c5c(ccc(c35)C2=O)C(=O)N(CCCNCCCCNCCCN)C4=O)c(OC)c1OC`, the growth was -85.6% (active).
Next, `O=Nc1ccc(Nc2ccccc2)cc1`: -8.9% (active); `Cc1cc2nc(CN)[nH]c2cc1C`: 103% (inactive).
Consider `c1ccc(Cc2ccccc2)cc1`, for which the growth was 92.9% (inactive).
Next, `COc1ccc(NC(=O)/N=c2\oc3c(OC)cccc3cc2-c2cc3ccccc3[nH]2)cc1`: 61.1% (inactive).
As for `N#CC1=C(/N=C/c2ccccc2)Oc2c(ccc3ccccc23)C1c1ccc([N+](=O)[O-])cc1` (stereo not given), the figure is 102% (inactive); as for `O=C(CSc1ccc(-c2nc3ccccc3[nH]2)cn1)N1CCN(c2ccccc2F)CC1`, 53.1% (inactive); as for `C=CCOc1c(Br)cc(Br)cc1Br`, 96.8% (inactive).
As for `C[C@H]1c2cccc(O)c2C(O)=C2C(=O)[C@]3(O)C(O)=C(C(N)=O)C(=O)[C@@H](N(C)C)[C@@H]3[C@@H](O)[C@@H]21`, the figure is 41.8% (inactive); as for `NC(N)=Nc1ccc(Oc2cccc(Nc3ccc(Cl)c(C(F)(F)F)c3)c2)cc1`, 4.84% (active).
Regarding `CC(C)(C)c1ccc(S(=O)(=O)Oc2ccc3c4c(c(=O)oc3c2)CCCCC4)cc1`, the growth was 23.9% (inactive).
Next, `NC(=NCc1ccccc1)C(N=Nc1ccccc1)C(=O)NCc1ccccc1` (stereo not given): 55.3% (inactive); `Cc1noc(C)c1CSc1nc2ccccc2n1-c1ccccc1`: 108% (inactive); `CCOc1ccc(NC(=O)Nc2cc(C(C)C)ccc2C)cc1`: 114% (inactive).
Next, `Cn1cc(-c2csc(-c3cn(CCNC(=O)OC(C)(C)C)c4ccc(F)cc34)n2)c2cccnc21`: 19.5% (inactive).
